The values that follow come from PubChem BioAssay (NCI).

The panel holds about 83,000 compounds, 20% with a hit somewhere; the sample as a whole holds those more often.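 Step 1: grow cells in 96-well plates. Step 2: add test compound at a single concentration. Step 3: incubate 48 h. Step 4: record percent growth.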 Unmarked numbers belong to inactive results. Activity calls are given as the source filed them. How the source made its calls: active means growth percent below 10; inactive means the rest.

Common to all, as to experiment: NCI-60 one-dose screen, 48 h (100 = growth as untreated, 0 = no growth, -100 = all killed)
Holding throughout (conditions): 10 µM

The test system of assay [1] is K-562 leukemia.
In assay [2] the test system is MALME-3M melanoma.
Assay [3] deals with MDA-MB-231 breast.
The subject of assay [4] is RXF 393 renal.
In assay [5] the test system is SF-268 CNS.
Assay [6] has as its system SF-295 CNS.
Assay [7] relates to SF-539 CNS.
The test system of assay [8] is UACC-257 melanoma.
Assay [9] deals with M14 melanoma.
In assay [10] the test system is HCT-15 colon.

`CN(C)c1ccc(-c2cc(-c3cccc(NS(C)(=O)=O)c3)nc(N)c2C#N)cc1`: the growth in [1] was 10.9%; in assay [2], -7.09% (active); in [3], -8.96% (active); in [4] it was 20.3%; in [5], 20.8%; in assay [6], 0.228% (active). In addition, the growth in assay [7] was 3.52% (active); in assay [8], 80.4%; in assay [9], 11.6%; in assay [10], 24%.

`Nc1c(C(=O)Nc2ccccc2Cl)sc2nc3c(cc12)C(=O)CCC3`: the growth in [1] was 24.9%; in assay [2], 38.5%; in assay [3], 70.3%; in [4] it was 61.7%; in assay [5] it was 95.7%; in assay [6], 14.7%. The growth is 69.9% in assay [7], 42.9% in assay [8], 50.2% in assay [9] and 32.8% in assay [10].

For the molecule `C(CCCC1=NCCO1)CCCC1=NCCO1`, the growth in assay [1] was 110%; in assay [2] it was 106%; in assay [3], 104%; in assay [4] it was 95.6%; in [5], 104%; in [6], 101%. In addition, the growth in assay [7] was 101%; in assay [8] it was 104%; in [9] it was 109%; in [10] it was 99.3%.

In the case of `Cc1cc(=O)n2nnc3c4ccccc4ccc3n12`, the growth in assay [1] was 24.7%; in assay [2] it was 81.2%; in [3] it was 71.4%; in assay [4], 98%; in assay [5] it was 84%; in assay [6], 104%. The growth was 82.3% in assay [7], 81.1% in [8], 92.4% in assay [9] and 51.4% in [10].

For `COc1ccc(-c2nsc3c2NC(=O)CC3c2ccc(F)cc2)cc1` (stereo not given), the growth is 10.1% in [1]; 31.1% in assay [2]; 68.7% in [3]; 62.9% in [4]; 63.4% in assay [5]; 37.5% in [6]. The growth in assay [7] was 43.9%; in [8] it was 58.3%; in assay [9], 24%; in assay [10], 24.4%.

In the case of `CC/C(=C(/c1ccc(OCCN(C)C)cc1)c1ccc(OC(=O)CCC(=O)c2c(C)[nH]c(/C=C3\N=C(c4ccc[nH]4)C=C3OC)c2C)cc1)c1ccccc1`, the growth in assay [1] is 0.3% (active); in assay [2], -9.96% (active); in assay [3], -30% (active); in assay [4], 15.2%; in assay [5], 31.2%; in assay [6] it was 33.5%. Further, the growth is 49.7% in assay [7], 45.5% in assay [8], -66.6% (active) in assay [9] and 3.7% (active) in assay [10].

Consider `COc1cc(NC(=O)c2sc3nc4c(cc3c2N)C(O)CCC4)cc(OC)c1` (stereo not given), for which the growth in [1] is 27.9%; in [2], 77.6%; in assay [3], 88.9%; in assay [4] it was 90.4%; in assay [5], 103%; in assay [6] it was 87.5%. Also, the growth was 87.7% in [7], 89.2% in assay [8], 75.4% in [9] and 60.1% in assay [10].

Turning to `CCC(=O)N1C/C(=C/c2ccc(OC)cc2)C(=O)/C(=C/c2ccc(OC)cc2)C1`, the growth was 1.72% (active) in assay [1]; -9.29% (active) in assay [2]; 19.4% in [3]; -66.7% (active) in assay [4]; 24% in assay [5]; -5.17% (active) in assay [6]. Moreover, the growth in assay [7] is 54.7%; in assay [8], 43.4%; in assay [9] it was -16.5% (active); in assay [10] it was 4.21% (active).

In the case of `O=S(=O)(NCCCNc1nccc(-c2c(-c3ccc(F)cc3)nc3sccn23)n1)c1ccc(F)cc1`, the growth is 13.5% in [1]; 48.5% in assay [2]; 73.3% in [3]; 57.9% in assay [4]; 45.4% in assay [5]; 25.4% in assay [6]. For the same molecule, the growth in [7] was 78.1%; in [8], 57.2%; in assay [9], 44.4%; in assay [10] it was 38.4%.

`CC(=O)N1C/C(=C/c2ccc(Cl)cc2)C(=O)/C(=C/c2ccc(Cl)cc2)C1`: the growth is 2.09% (active) in assay [1]; -56.4% (active) in assay [2]; -23.6% (active) in assay [3]; -92.8% (active) in assay [4]; -26.8% (active) in [5]; -30.1% (active) in [6]. Further, the growth was -39.4% (active) in assay [7], -32.2% (active) in [8], -51.1% (active) in assay [9] and -5.84% (active) in assay [10].

On to `CN1CC[C@@H](c2c(O)cc(O)c3c(=O)cc(-c4ccccc4Cl)oc23)[C@@H](O)C1`, for which the growth in [1] is -23.8% (active); in [2] it was -68.9% (active); in assay [3], 13.4%; in assay [4], 12.4%; in assay [5], 9.12% (active); in assay [6], 7.54% (active). Besides, the growth in assay [7] is -31.3% (active); in assay [8], 15.5%; in assay [9], -58.9% (active); in assay [10], -26.7% (active).

As to `Cc1ccc(Nc2nnc(-c3cc(-c4ccncc4)n(-c4ccccc4)n3)s2)cc1`, the growth in assay [1] was 27%; in assay [2], 74.8%; in assay [3], 18.9%; in assay [4] it was 57.5%; in assay [5] it was 113%; in assay [6], 21.9%. The growth in [7] was 91.6%; in [8] it was 110%; in assay [9], 61.9%; in assay [10], 9.74% (active).

As for `O=C(Nc1cccc(-n2cc(-c3ccncc3)c(-c3ccc(O)c(Cl)c3)n2)c1)Nc1ccc(Cl)c(Cl)c1`, the growth was 5.72% (active) in assay [1]; -27% (active) in assay [2]; -44.9% (active) in [3]; -26.2% (active) in assay [4]; 10.9% in assay [5]; -40.4% (active) in assay [6]. Also, the growth is -19.8% (active) in [7], -42.7% (active) in assay [8], -50.3% (active) in assay [9] and 14.1% in assay [10].

Regarding `COc1ccc(OC)c2c1C(=O)CC2C` (stereo not given), the growth was 116% in assay [1]; 87% in assay [2]; 100% in assay [3]; 98.3% in assay [4]; 94.2% in assay [5]; 98% in assay [6]. The growth in assay [7] is 101%; in assay [8] it was 107%; in assay [9] it was 112%; in assay [10], 110%.
